# Assay outcomes: PubChem BioAssay, National Center for Advancing Translational Sciences (NCATS)
# EPAC2 agonist: activates human EPAC2 exchange factor. Q8WZA2. EPAC2 activation, biochemical qHTS; response scale: 100% = 6.5 mM cAMP response. Potency, µM (highest dose often 154 µM), usual class: activators. actives 0.079% (n = 360,000). AID 720711; also: nearly all actives have a fitted effect of over 50% in size
#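 qHTS, titration series. 100 nM EPAC2 / 250 nM Rap1B-BODIPY-GDP / 50 uM GDP; RT; ex 480/em 540 nm, 5-min reads to 30 min. Norm. to 6.5 mM cAMP = activation.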
# EPAC1 antagonist: blocks human EPAC1 exchange factor; O95398; EPAC1 GEF assay, Rap1b-BODIPY-GDP exchange fluorescence; Potency, µM (series often up to 115 µM), most hits filed as inhibitors; actives 0.14% (n = 360,000); also: nearly all actives have a fitted effect of over 50% in size
# Target sequence (O95398 whole entry, looked up): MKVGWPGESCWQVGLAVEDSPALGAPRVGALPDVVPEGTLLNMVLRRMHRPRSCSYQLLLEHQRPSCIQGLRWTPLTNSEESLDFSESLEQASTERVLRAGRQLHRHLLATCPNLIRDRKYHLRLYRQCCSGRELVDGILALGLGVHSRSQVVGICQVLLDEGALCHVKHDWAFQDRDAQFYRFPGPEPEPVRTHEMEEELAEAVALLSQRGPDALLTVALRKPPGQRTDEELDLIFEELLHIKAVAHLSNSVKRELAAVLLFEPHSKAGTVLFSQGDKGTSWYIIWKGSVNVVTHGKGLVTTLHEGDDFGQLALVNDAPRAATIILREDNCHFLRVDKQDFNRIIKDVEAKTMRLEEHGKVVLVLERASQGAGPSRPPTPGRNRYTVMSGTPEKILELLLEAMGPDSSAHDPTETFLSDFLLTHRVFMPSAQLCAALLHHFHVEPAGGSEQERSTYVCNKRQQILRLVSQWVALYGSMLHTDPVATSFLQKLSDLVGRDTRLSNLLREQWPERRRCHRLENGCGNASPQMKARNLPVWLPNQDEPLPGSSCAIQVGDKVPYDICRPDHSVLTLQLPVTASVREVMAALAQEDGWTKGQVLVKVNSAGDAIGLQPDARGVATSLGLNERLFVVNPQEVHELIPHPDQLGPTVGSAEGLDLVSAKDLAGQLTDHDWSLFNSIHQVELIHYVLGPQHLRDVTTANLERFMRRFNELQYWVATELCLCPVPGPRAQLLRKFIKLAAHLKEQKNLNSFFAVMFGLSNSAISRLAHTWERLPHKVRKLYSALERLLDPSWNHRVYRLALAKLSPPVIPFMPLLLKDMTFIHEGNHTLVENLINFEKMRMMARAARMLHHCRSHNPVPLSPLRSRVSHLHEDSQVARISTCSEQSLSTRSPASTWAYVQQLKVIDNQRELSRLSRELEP
# IL-2 act: activators of IL-2 | IL-2 activation reporter assay, cell-based qHTS; stimulated with anti-CD3/CD4/CD28 beads; in transgenic mouse T cells | AID 652025 | activation, % (series mostly up to about 46 µM) | actives 0.065% (n = 360,000); in the data active = activation above about 50%; inconclusive = mostly about 30% to 49%
#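 Screening format: compound pinned onto unstimulated transgenic mouse T cells, 60 min incubation, then anti-CD3/anti-CD4/anti-CD28 bead stimulation for 18 hours at 37 degrees C, followed by EGFP and DsRed detection.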
# EPAC2 antag: blocks human EPAC2 exchange factor | Q8WZA2 | EPAC2 GEF exchange of Rap1B-BODIPY-GDP, fluorescence | Potency, µM (highest dose often 114 µM), most hits filed as inhibitors | actives 0.18% (n = 360,000); also: nearly all actives have a fitted effect of over 45% in size
# PKM2 activator: increases activity of human pyruvate kinase M2 | AID 1631 | actives 0.34% (n = 260,000) | Potency, µM (series often up to 57.5 µM), usual class: activators | purified PKM2, Kinase-Glo ATP luminescence, activation; response scale: 0% is enzyme alone, no compound; also: nearly all actives have a fitted effect of over 55% in size
#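 Purified hPK-M2 (>95% pure) converted ADP (0.1 mM final) to ATP with 0.5 mM PEP in 50 mM imidazole pH7.2, KCl, MgCl2, Tween 20, BSA; 1 h at room temperature. ATP detected by Kinase-Glo luminescence.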
# EPAC1 ag: activates human EPAC1 exchange factor; O95398; EPAC1 agonist qHTS, biochemical assay; response scale: 100% = response to 6.5 mM cAMP; Potency, µM (titrated, usually from 154 µM), most hits filed as activators; actives 0.073% (n = 360,000); AID 720707; also: nearly all actives have a fitted effect of over 60% in size
#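 Nucleotide exchange assay: 100 nM EPAC1 with 250 nM Rap1B loaded with BODIPY-GDP and 50 uM GDP, room temperature. Fluorescence (480/540 nm) read every 5 min for 30 min; signal change normalized to 6.5 mM cAMP as full agonist.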
# A number is an active result; n = inactive; u = inconclusive; x = not tested or not shown; [ ] = dose if it differs, or a comment. An excerpt weighted towards active compounds, which were near 0.64% of everything screened. Unless noted, calls follow the shape of the dose curve; as a rule, active = well fitted curve in the direction sought with a large enough effect; inconclusive = small, poorly fitted or top-dose-only effect, or another doubt; inactive = no such curve, though single readings can be large; an effect the other way counts as inactive or inconclusive.
SMILES,EPAC2 agonist,EPAC1 antagonist,IL-2 act,EPAC2 antag,PKM2 activator,EPAC1 ag
CCOC(=O)C1=CN(CC2CCCCC2)CCC1=O,n,n,n,n,x,n
COc1ccc(N(CC(=O)NCc2ccco2)C(=O)CCC(=O)Nc2ccccn2)cc1,n,n,n,n,n,n
CN(CC(=O)Nc1ccccc1Sc1ccccc1)C1CCCCC1,n,u,n,50µM,n,n
COc1ccccc1NC(=O)c1cc(OC)c(OC)cc1[N+](=O)[O-],n,n,n,n,n,n
O=c1oc2cc(O)ccc2c2ccccc12,n,n,n,n,n,n
Cc1cc(NC(=O)c2cc(-c3ccncc3)nc3ccccc23)ccc1Br,n,n,n,n,x,n
COc1ccc(C(=O)c2ccccc2)c2c(O)ccc(C(=O)c3ccccc3)c12,6.3µM,n,n,n,n,n
c1cncc(CSc2nnc3ccc(-c4cccs4)nn23)c1,n,n,n,n,25.1µM,n
C/C=C\C=C/C(=O)Nc1cccc(C2=NOC3(C2)C[C@H](C(N)=O)N(C(=O)CC)C3)c1 (some centres not stated),n,n,n,n,12.6µM,n
COC(=O)Cn1cc(/C=C/c2cc[n+](C)cc2)c2ccccc21,n,n,n,n,n,n
COCCCNC(=O)c1ccc2c3c(onc13)-c1ccccc1C2=O,100µM,u,n,n,n,79.4µM
O=C(c1ccc(Br)c([N+](=O)[O-])c1)N1CCN(Cc2ccccc2)CC1,n,n,n,n,n,n
CSC1=NSC2=NC(=O)/C(=C\c3ccc(OC(=O)c4ccco4)cc3)C(=N)N12,n,u,n,n,n,n
Fc1ccc(C(Nc2ccccn2)c2c[nH]c3ccccc23)cc1 (configuration not stated),n,n,n,44.7µM,n,n
O=C1C=C(OCCF)CC(c2ccccc2C(F)(F)F)O1 (configuration not stated),n,n,n,n,x,n
COc1cc(NC(=O)c2cccc3c(-c4cnn(C)c4)coc23)cc(OC)c1OC,n,n,n,n,x,n
CCCn1c(=O)n(C)c(=O)c2c(SCC(=O)NCc3ccco3)nc(C3CC3)nc21,10µM,n,n,n,n,n
Cn1c(=O)c2ncn(C)c2n(C)c1=O,n,n,n,n,x,n
CC(=O)N(C1=C(Cl)C(=O)c2ccccc2C1=O)C1CCCCC1,n,n,n,n,3.5µM,n
O=C1C=C(N2CCOCC2)c2ccccc2C1=O,n,10µM,n,u,n,n
COC(=O)CSc1nnc(-c2ccc(NS(=O)(=O)c3ccccc3)cc2)o1,n,n,n,n,25.1µM,n
Cc1ccc(NS(=O)(=O)c2ccc3c(c2)c(=O)n(C)c(=O)n3C)cc1F,n,n,n,n,4.47µM,n
CCOC(=O)c1cc(-c2ccc(/C=C3/C(=O)N(c4ccc(C(=O)O)cc4)N=C3C)o2)ccc1Cl,n,35.5µM,n,n,x,n
COc1cc(C(=O)c2ccccc2)c([N+](=O)[O-])cc1OC,n,n,n,79µM,n,n
Cc1cnc(NS(=O)(=O)c2ccc(N)cc2)nc1-c1ccccc1O,n,n,n,n,x,n
O=C1c2ccccc2S(=O)(=O)c2cc(N3CCN(C(=O)c4ccccc4)CC3)ccc21,n,n,n,n,x,n
COC(=O)Cn1c(C)c(/C=C/c2cc[n+](C)cc2)c2ccccc21,n,n,222,n,n[11.5 µM],u
CC(C)CC1=NN2C(=N)/C(=C\c3coc4ccccc4c3=O)C(=O)N=C2S1,63µM,n,n,n,n,63µM
